Inconclusive results are not listed. Activity calls are given as the source filed them. Unless noted, the call rests on the fitted dose curve; in most records, active means well fitted activation curve with a large enough effect; inconclusive means small, poorly fitted or top-dose-only effect; inactive means flat fitted curve, though single readings scatter.
experiment: qHTS Assay for Identification of Small Molecule Agonists for Hypoxia Response Element Signaling Pathway (AID 914; active means well fitted activation curve with a large enough effect in the signal ratio, with a control signal flat, not every such curve was filed as active; the % refers to the signal ratio); settings: ME-180 (cervical carcinoma) HRE-bla reporter, beta-lactamase ratio, CoCl2, 17 h; active compounds read high
Outline: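 Reporter activity (beta-lactamase, CCF4 460nm/530nm ratio) in HRE-bla ME-180 cells is recorded after 17 h compound exposure with EC50 CoCl2 at 37 degrees Celsius. AC50 values come from titration data.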
Further: % of control where 0% means no effect.

activation, inactive:
COC(=O)[C@H](Cc1ccccc1)NC(=O)[C@@H](C)CO 5.86%
COC(=O)C/C=C\[C@@H](C)[C@H]1C=C[C@H](O)[C@@H](CO)O1 10.7%
CSCC[C@@H]1NC(=O)C/C=C\[C@@H](C)COC(=O)[C@H](C)COC1=O 5.76%
Cc1ccc(S(=O)(=O)N[C@H]2COC(=O)C/C=C\[C@@H](C)[C@H](NS(=O)(=O)c3ccc(C)cc3)COC(=O)[C@H](C)NC(=O)C/C=C\[C@H]2C)cc1 3.42%
CC(C)CO/N=C1/C[C@@H](O)[C@@H](O)[C@@H]2[C@@H]3C(=O)N(C4CCCCC4)C(=O)[C@H]3CC[C@@H]12 -7.25%
CCOC(=O)CCN1C(=O)[C@H]2[C@@H]3[C@H](O)[C@H](O)CC(=O)[C@H]3CC[C@H]2C1=O 2.87%
C[C@@H]1/C=C\CC(=O)OC[C@H](C)C(=O)N[C@@H](C)C(=O)OC1 0.738%
CC(C)[C@@H](OCc1ccccc1)[C@H](C)/C=N\OC[C@@H](C)[C@H](OCc1ccccc1)C(C)C -1.89%
COC(=O)C/C=C\[C@@H](C)[C@@H](/C=N\O[C@@H](C)CN1CCCc2nc(C)c(C)cc21)NS(=O)(=O)c1ccc(C)cc1 4.52%
C[C@H]1COC(=O)[C@H]2CCCN2C(=O)[C@@H](C)COC(=O)[C@H](Cc2ccccc2)NC1=O -0.107%

experiment: Confirmation and Secondary Assay for Modulators of Hemoglobin Beta Chain Splicing at IVS2 705 locus (AID 930); settings: HeLa EGFP-705 splicing reporter, GFP fluorescence, 48 h; series mostly up to 46.1 µM;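 further: HeLa cells stably expressing the EGFP-705 splicing reporter; GFP fluorescence per well restored by corrected splicing of the IVS2-705 intron in EGFP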
Outline: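 Stable HeLa line with EGFP disrupted by mutant beta-globin intron 2 (705). Overnight attachment, then 2 days of compound at 37C, 5% CO2. Signal: peak GFP intensity summed over objects 5-250 µm.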

outcome, inactive:
COc1cc2c(c(OC)c1OC)-c1ccc(OC)c(=O)cc1C(NC(C)=O)CC2 (centres undefined)
CC(=O)[C@]1(O)CCC2C3CC(C)C4=CC(=O)C=CC4(C)[C@@]3(F)C(O)C[C@]21C (some centres undefined)
CC1(C)C(=O)C=C[C@]2(C)C1CC(=O)[C@]1(C)C2CC[C@@]2(C)C(c3ccoc3)OC(=O)C3O[C@@]321 (some centres undefined)
CC(=O)N1CCN(c2ccc(OCC3CO[C@@](Cn4ccnc4)(c4ccc(Cl)cc4Cl)O3)cc2)CC1 (some centres undefined)
C=C1c2c(Cl)ccc(O)c2C(O)=C2C(=O)[C@]3(O)C(O)=C(C(N)=O)C(=O)C(N(C)C)C3C(O)C12 (some centres undefined)
OC1C=C2CCN3Cc4cc5c(cc4C(C1O)C23)OCO5 (centres undefined)
CC(C)(C)NCC(O)COc1cccc2c1CC(O)C(O)C2 (centres undefined)
CCOC(=O)C1=C[C@@]2(CC)CCCN3CCc4c(n1c1ccccc41)C32 (some centres undefined)
CC1CC2C3CC(F)C4=CC(=O)C=C[C@@]4(C)[C@@]3(F)C(O)C[C@]2(C)[C@]1(O)C(=O)COC(=O)C(C)(C)C (some centres undefined)
CN1C2CC(OC(=O)C(CO)c3ccccc3)C[C@@H]1[C@H]1OC21 (some centres undefined)
CNC(C)C1CC[C@H](N)[C@@H](OC2C(N)C[C@H](N)[C@@H](OC3OC[C@](C)(O)C(NC)[C@H]3O)C2O)O1 (some centres undefined)
CC1CC[C@@]2(C(=O)O)CC[C@]3(C)C(=CCC4[C@@]5(C)CCC(O)C(C)(C)C5CC[C@@]43C)C2C1C (some centres undefined)
CC(CCC(=O)O)C1CCC2C3CC[C@H]4CC(O)CC[C@@]4(C)C3CC[C@@]12C (some centres undefined)
Nc1ncn(C2OC(CO)C(O)C2O)c(=O)n1 (centres undefined)
